Records with an inconclusive call do not appear. The source made the active and inactive calls. Unless noted, calls follow the shape of the dose curve; as a rule, active = well fitted curve in the direction sought with a large enough effect; inconclusive = small, poorly fitted or top-dose-only effect, or another doubt; inactive = no such curve, though single readings can be large; an effect the other way counts as inactive or inconclusive.
What was measured:
[1] = Cell Viability - BJ (AID 421; calls by dose curve;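 also: potency is read from the fitted curve at half-maximal effect; cells exposed to compound for 40 hours at 37 °C before readout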); conditions: BJ fibroblast viability, qHTS
Method in brief: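 Luminescent ATP signal (CellTiter-Glo, 20 min at room temperature) served as the read-out of viable BJ cells after 40 hours of compound treatment. Responses were scaled between DMSO and 100 uM tamoxifen, and AC50 values were obtained by Hill modeling.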

[2] = Cell Viability - Jurkat (AID 426;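 active = dose-dependent loss of cell ATP signal giving a full or clear fitted curve, ranked by lower potency value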;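 also: potency is read from the fitted curve at half-maximal effect; cells exposed to compound for 40 hours at 37 °C before ATP read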); conditions: qHTS
Method in brief: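 Cells of the human T-cell leukemia line Jurkat (E6-1) are seeded at 5000 per well, treated with compound across a concentration range for 40 hours at 37 °C, then lysed with CellTiter-Glo; luminescence reports ATP.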

[3] = Cell Viability - Hek293 (AID 427;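 active = compounds whose dose-response curve shows a full or clear partial loss of cell viability, called from curve shape rather than a numeric limit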;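 also: potency is read from the fitted curve at half-maximal effect; cells exposed to compound for 40 hours at 37 °C before reading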); conditions: qHTS
Method in brief: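 Luminescent ATP read-out (CellTiter-Glo, 20 min RT) after 40 hr compound exposure at 37 °C in complete medium. Signal normalized to DMSO (basal) and 100 uM tamoxifen (100% inhibition); concentration-response fitted with the standard Hill equation to give AC50.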

[4] = Cell Viability - HepG2 (AID 433; calls by dose curve;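 also: potency is read from the fitted curve at half-maximal effect; potency for ATP loss meaning cytotoxicity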); conditions: qHTS
Method in brief: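 HepG2 hepatocellular carcinoma cells (1500/well) were treated with compounds for 40 h at 37 °C in complete medium; intracellular ATP was read by CellTiter-Glo luminescence. Data were normalized to DMSO and 100 uM tamoxifen, and AC50 came from Hill fits.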

[5] = Cell Viability - MRC5 (AID 434; calls by dose curve;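 also: potency is read from the fitted curve at half-maximal effect; potency reflects cytotoxicity seen as loss of intracellular ATP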); conditions: MRC5 lung fibroblast viability, qHTS
Method in brief: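 Decrease in intracellular ATP, quantified by luciferase light output, reflects compound toxicity toward MRC5 cells exposed for 40 hr in complete culture medium. Concentration-response curves, scaled between DMSO and 100 uM tamoxifen, gave AC50 values.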

[6] = Cell Viability - SK-N-SH (AID 435; calls by dose curve;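 also: potency is read from the fitted curve at half-maximal effect; compound exposure lasted 40 h at 37 °C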); conditions: SK-N-SH neuroblastoma cell viability qHTS
Method in brief: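 SK-N-SH human neuroblastoma cells (1500/well) were exposed to compounds in complete medium for 40 h at 37 °C, and intracellular ATP was then measured by CellTiter-Glo luminescence. AC50 was taken from Hill fits, normalized to DMSO and 100 uM tamoxifen.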

[7] = Cell Viability - N2a (AID 540); conditions: N2a mouse neuroblastoma cell viability; at 92.2 µM (top of the series);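 also: plate controls were DMSO alone for no effect and tamoxifen control for full effect; nearly all actives have a fitted effect of over 45% in size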
Method in brief: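 Cytotoxicity was scored as loss of cellular ATP in N2a cells, a mouse neuroblastoma line. Compounds are applied in a qHTS concentration series for 40 hr at 37 °C.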

[8] = Cell Viability - HUV-EC-C (AID 542); conditions: HUV-EC-C endothelial cell viability, qHTS; series mostly up to 92.2 µM; also: % is scaled to controls: 0 for no effect and ±100 for the full control effect; nearly all actives have a fitted effect of over 35% in size
Method in brief: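 Cells were seeded at 1000 per well and incubated 5 hr at 37 °C before compound addition. After 40 hr at 37 °C, CellTiter-Glo reagent was added for 20 min and luminescence read. AC50 values came from Hill-equation modelling.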

[9] = Cell Viability - H-4-II-E (AID 543); conditions: H-4-II-E rat hepatoma viability; series mostly up to 92.2 µM; also: % is scaled to controls: 0 for no effect and ±100 for the full control effect; nearly all actives have a fitted effect of over 35% in size
Method in brief: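 Cells seeded at 1500 per well and rested 5 hr; compounds added; 40 hr incubation at 37 °C; CellTiter-Glo added, 20 min at room temperature; luminescence read. Hill-equation fits gave AC50.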

[10] = Cell Viability - SH-SY5Y (AID 544); conditions: SH-SY5Y neuroblastoma cell viability; series mostly up to 92.2 µM; also: nearly all actives have a fitted effect of over 55% in size
Method in brief: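 Cells were plated at 1500 per well and allowed 5 hr at 37 °C. Compounds were added across a concentration range and incubated 40 hr at 37 °C. CellTiter-Glo was added for 20 min at room temperature before luminescence reading.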

[11] = Cell Viability - Renal Proximal Tubule (AID 545); conditions: renal proximal tubule cells viability; series mostly up to 91.7 µM; also: nearly all actives have a fitted effect of over 40% in size
Method in brief: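 Primary rat renal proximal tubule cells (1000/well) were treated with compounds for 40 hr at 37 °C in complete medium. Intracellular ATP was measured by CellTiter-Glo luminescence, and AC50 values came from Hill-equation fits of concentration-response data.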

[12] = Cell Viability - Mesenchymal (AID 546); conditions: mesenchymal cells viability, qHTS; series mostly up to 91.7 µM;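 also: cells exposed to compound for 40 hours before reading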
Method in brief: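 In this qHTS cytotoxicity format, glomerulus-derived human mesenchymal kidney cells received compound for 40 hr, then luciferase-based ATP quantitation. Concentration-response data were fitted with the Hill equation.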

[13] = Cellular Toxicity (caspase-3) Jurkat (AID 655); conditions: Jurkat caspase-3 activation, luminescence, DMSO = 0%, tamoxifen = 100%; series mostly up to 92.2 µM;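 also: cells exposed to compound for 16 h at 37 °C before reading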
Method in brief: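 Jurkat cells (5000/well) in complete medium were treated with compounds for 16 hr at 37 °C, then Caspase-Glo 3/7 luminescence was read after 20 min at room temperature. Data normalized to DMSO (basal) and 100 uM tamoxifen (100%); AC50 from Hill fit.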

[14] = Cellular Toxicity (caspase-3) HUV-EC-C (AID 656); conditions: HUV-EC-C cells, caspase-3 activation (apoptosis), vehicle = 0, 100 µM tamoxifen = 100%; series mostly up to 92.2 µM
Method in brief: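 HUV-EC-C endothelial cells, 1000/well, were pre-incubated 5 hr at 37°C, then exposed to compounds for 16 hr at 37°C. Caspase-Glo 3/7 luminescence was read after 20 min at room temperature. AC50 came from Hill fits, normalized to DMSO and 100 uM tamoxifen.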

[15] = Cellular Toxicity (caspase-3) SHSY5Y (AID 657); conditions: SH-SY5Y caspase-3 activation, DMSO zero, 10 µM staurosporine = 100%; series mostly up to 91.7 µM
Method in brief: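 SH-SY5Y human neuroblastoma cells (1500/well) were treated with compounds for 16 h at 37 °C, then Caspase-Glo 3/7 luminescence was read after 1 h at room temperature. Data normalized to DMSO and 10 uM staurosporine; AC50 from Hill fits.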

[16] = Cellular Toxicity (caspase-3) BJ (AID 658); conditions: BJ fibroblasts, luminescence, normalized: DMSO 0%, staurosporine 100%; series mostly up to 91.7 µM
Method in brief: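 Plated BJ cells (1000/well) rested 5 hr, received compound for 16 hr at 37 °C, then Caspase-Glo 3/7 reagent for 1 hr at room temperature before luminescence reading.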

[17] = Cellular Toxicity (caspase-3) MRC-5 (AID 659); conditions: MRC-5 cells, luminescence, normalized: DMSO 0%, 10 µM staurosporine 100%; series mostly up to 91.7 µM
Method in brief: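 Apoptosis readout in MRC-5 cells: luciferase light generated after caspase 3/7 cleaves a peptide-aminoluciferin substrate, measured post 16 hr compound incubation at 37 °C.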

[18] = Cellular Toxicity (caspase-3) Mesangial (AID 660); conditions: mesangial cells, normalized: DMSO 0%, 100 µM tamoxifen 100%; series mostly up to 91.7 µM;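 also: combined caspase 3 and 7 activity read by Caspase-Glo luminescence; cells exposed to compound for 16 h before the caspase read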
Method in brief: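 Seed cells derived from normal human renal glomeruli, incubate 5 h, add compounds across concentrations and incubate 16 h at 37 °C. Caspase 3/7 activation is then quantified by luciferase light, with AC50 derived by Hill modeling.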

[19] = Cellular Toxicity (caspase-3) SK-N-SH (AID 661); conditions: SK-N-SH caspase-3 activation, qHTS, DMSO as zero, staurosporine as full; series mostly up to 91.7 µM
Method in brief: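 Cells were seeded and incubated 5 hr at 37 °C, dosed with compound over a concentration range for 16 hr, then given Caspase-Glo 3/7 reagent for 1 hr at room temperature before luminescence reading.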

[20] = Cellular Toxicity (caspase-3) H-4-II-E (AID 663); conditions: H-4-II-E rat hepatoma, scaled: DMSO 0%, 100 µM tamoxifen 100%; series mostly up to 92.2 µM;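 also: cells exposed to compound for 16 hr before readout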
Method in brief: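 Caspase 3/7 activation measured in H-4-II-E cells in complete culture medium after 16 hr treatment at 37 °C, using luciferase-coupled substrate readout; AC50 values come from Hill-equation fits of normalized concentration-response data.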

[21] = Cellular Toxicity (caspase-3) Hek293 (AID 664); conditions: HEK293 caspase-3 activation, DMSO = 0%, 100 µM tamoxifen = 100%; series mostly up to 92.2 µM;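 also: cells exposed to compound for 16 h at 37 °C before readout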
Method in brief: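 qHTS, HEK293 (human embryonic kidney), 16 h cpd exposure in complete medium. Caspase-3/7 activation = luminescence increase; normalized to DMSO/100 uM tamoxifen; Hill-fit AC50.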

[22] = Cellular Toxicity (caspase-3) N2a (AID 665); conditions: N2a cells, luminescence, normalized: DMSO 0%, 10 µM staurosporine 100%; series mostly up to 92.2 µM;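 also: compound exposure lasted 16 h at 37 °C before readout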
Method in brief: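 Caspase-3/7 activation, measured as increased luminescence from aminoluciferin release, is quantified in mouse N2a cells exposed to compounds for 16 h. Values are normalized to DMSO and 10 uM staurosporine, with AC50 derived by Hill modelling.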

O=Cc1ccccc1
inactive: Potency [1] > 92 µM | Potency [2] > 92 µM | Potency [3] > 92 µM | Potency [4] > 92 µM | Potency [5] > 92 µM | Potency [6] > 92 µM | activity change, negative = cytotoxicity [7] 6.11% | outcome [8] | outcome [9] | outcome [10] | outcome [11] | outcome [12] | outcome [13] | outcome [14] | outcome [15] | outcome [16] | outcome [17] | outcome [18] | outcome [19] | outcome [20] | outcome [21] | outcome [22]

From PubChem BioAssay (NCATS)
